# Rows were chosen to be rich in hits. Some 19% of all compounds tested hit in one or more screens of this group.
# IL-1B inflam inh = inflammasome signaling inhibition, IL-1 beta readout. AID 743279. 360,000 compounds, 4.7% hits. activity change, % at 57.5 µM. THP-1 LPS/ATP IL-1B secretion, AlphaLISA, 16 h; hits give low values; in the data active = activity change below about -50%; inconclusive = mostly about -30% to -49%
#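 THP-1 cells pretreated 1 hr with compounds (up to 57.5 uM final), then stimulated with LPS (250 ng/mL final) plus ATP (1.25 mM final); secreted IL-1B measured by AlphaLISA after 16 hr, decreased signal indicating inhibition.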
# TDP1 cell noCPT = qHTS for Inhibitors of human tyrosyl-DNA phosphodiesterase 1 (TDP1): qHTS in cells in absence of CPT; DT40 Tdp1-/- hTDP1 cells, no CPT, ATP luminescence, 48 h; Potency, µM (series often up to 46.2 µM), without a hit: at the top dose activity change, negative = growth inhibition, hits mostly inhibitors; 420,000 compounds, 15% hits; note: potency is the fitted concentration of half-maximal effect; nearly all actives have a fitted effect of over 55% in size
#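 A cellular qHTS used chicken DT40 cells lacking endogenous Tdp1 but carrying stably transfected human TDP1. Compounds were applied without camptothecin, and cell growth kinetics were judged by ATP-dependent luminescence after ≥48 hr.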
# ELG1 repair inh = blocks ELG1-dependent DNA repair in HEK293T cells; HEK293T ELG1-luciferase reporter, luminescence, 16 h; DNA damage induced by 5-fluorouridine; 330,000 compounds, 2.3% hits; Potency, µM (highest dose often 46.1 µM), for the others: at the top dose activity change, negative = inhibition, most hits filed as inhibitors; note: potency is the fitted concentration of half-maximal effect; nearly all actives have a fitted effect of over 55% in size
#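 5-Fluorouridine DNA damage + compound/DMSO, 2,000 cells/well, 16 h, 37 °C/5% CO2. ONE-Glo, 30 min RT, luminescence. Readout = decrease in reporter signal.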
# HT1080-NT tox = kills 2HG-producing HT-1080-NT fibrosarcoma cells; 360,000 compounds, 1.6% hits; HT-1080-NT fibrosarcoma viability, CellTiter-Glo ATP luminescence, 48 h; Potency, µM (doses to about 46.1 µM), inactives show top-dose activity, negative = less viability, hits mostly cytotoxic;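 note: NT is the 2HG producing partner of a matched IDH1 knockdown line; potency is the fitted concentration of half-maximal effect; 0% = DMSO-treated cells and -100% = media-only wells without cells; nearly all actives have a fitted effect of over 55% in size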
#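 750 cells/well, RPMI + 5% FBS; 2 h settle, compound pin-transfer, 48 h at 37 degrees C. CellTiter-Glo 10 min RT, luminescence. Normalized to DMSO and media-only wells.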
# DT40 TDP1 CPT = growth inhibition of DT40 Tdp1-/-;hTDP1 cells with camptothecin (screen for TDP1 inhibitors); chicken DT40 Tdp1-/-;hTDP1 cells + 20 nM CPT, ATP luminescence, 48 h; Potency, µM (titrated, usually from 46.2 µM), for the others: top-dose activity change, negative = growth inhibition, usual class: inhibitors; 420,000 compounds, 12% hits; AID 686979; note: potency is the fitted concentration of half-maximal effect; nearly all actives have a fitted effect of over 55% in size
#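 Chicken DT40 Tdp1-/- cells complemented with human TDP1, 400 cells/well, exposed to compounds plus 20 nM camptothecin for at least 48 h at 37 C; viability read as ATP content by CellTiter-Glo luminescence.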
# HT1080 IDH1KD tx = HT-1080 IDH1 knockdown cell toxicity (counter line). HT-1080 IDH1 knockdown viability, ATP luminescence, 48 h. Potency, µM (top dose mostly 46.1 µM), inactives show top-dose activity, negative = toxicity, actives largely listed as cytotoxic. 360,000 compounds, 2% hits;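 note: potency is the fitted concentration of half-maximal effect; 0% = DMSO wells and -100% = cell-free medium wells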
#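 HT-1080-IDH1KD cells (IDH1 knocked down), 750/well in RPMI with 5% FBS, treated with compound 48 h at 37 degrees C. Viability by CellTiter-Glo luminescence, normalised to DMSO and no-cell wells; concentration-response curves classed.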
# * marks the source's active call; other numbers are inactive results; i = inactive; ? = inconclusive; nt = no result shown; [ ] = another dose, or the depositor's remark. Unless noted, calls come from the whole dose curve; as a rule, active = well fitted curve in the direction sought with a large enough effect; inconclusive = small, poorly fitted or top-dose-only effect, or another doubt; inactive = no such curve, though single readings can be large; an effect the other way counts as inactive or inconclusive. Unless noted, % is set by controls: 0 for no effect and ±100 for the full control effect.
SMILES,IL-1B inflam inh,TDP1 cell noCPT,ELG1 repair inh,HT1080-NT tox,DT40 TDP1 CPT,HT1080 IDH1KD tx
CCCCCc1ccc(S(=O)(=O)Nc2cc(C)ccn2)cc1,5,?,10µM*,-1%,-11%,2%
COc1ccc(/C=C/C(=O)c2cc(F)ccc2OC(=O)c2ccccc2C)cc1OC,-99*,1µM*,-10%,1.3µM*,0.92µM*,3.3µM*
COc1cccc(NC(=S)NC(=O)c2cccnc2)c1,29,1%,26%,0%,-12%,3%
COc1cccc(-c2cc(C(F)(F)F)n3nc(C)c(-c4ccccc4)c3n2)c1,nt,-22%,nt,nt,-6%,nt
COc1cc(CNC(C)(C)CO)cc(Br)c1OCc1ccccc1,?,?,-16%,?,?,?
O=c1oc2ccccc2c(NCc2cccc(F)c2)c1[N+](=O)[O-],-3,0%,-15%,-3%,-30%,-13%
Cc1ccccc1N1CC(C(=O)Nc2ccc(S(=O)(=O)N3CCOCC3)cc2)CC1=O (stereo not given),3,-14%,-11%,1%,-7%,5%
COc1ccc(C2CC(=O)Oc3c(C(CCN4CCN(c5ccccc5)CC4)c4ccc(N(C)C)cc4)c(OC)cc(OC)c32)cc1 (stereo not given),-5,?,7%,4%,-34%,4%
Cc1ccccc1C(=O)N1N=C(c2cccc(NS(C)(=O)=O)c2)CC1c1cccs1 (stereo not given),-19,-24%,-5%,-5%,-27%,-1%
CCOc1ccc2c(c1)C(=NNC(=O)c1ccccn1)c1cc(OCC)ccc1-2,10,?,nt,10%,?,12%
O=C(C1CCC(=O)N(C2CCCCCC2)C1)N1CCN(c2ccccc2Cl)CC1 (stereo not given),13,21µM*,-5%,?,?,1%
Cn1c(N)c(C(=O)COC(=O)Cc2ccc(Cl)c(Cl)c2)c(=O)n(C)c1=O,18,?,-15%,-1%,-15%,-1%
O=C(Nc1ccc(F)cc1)c1ccc(C(=O)N2CCCC(O)C2)cc1 (stereo not given),0,?,23%,17%,?,7%
Nc1cc(S(=O)(=O)N2CCCCC2)ccc1Oc1ccc(Cl)cc1,-14,8.2µM*,?,0%,?,?
O=C(NC(=S)Nc1nc(-c2cccc([N+](=O)[O-])c2)cs1)c1cc(Cl)ccc1Cl,-2,16µM*,?,24%,-83%,12%
Cc1cc(Nc2cccc(Cl)c2)nc2ccc(NC(=O)Cc3c(F)cccc3Cl)cc12,nt,7.3µM*,nt,nt,13µM*,nt
CCC(=O)NC1Cc2ccccc2C(c2ccccc2)C1 (stereo not given),nt,?,nt,nt,-29%,nt
O=C(COc1ccc(F)cc1)NCC1(N2CCOCC2)CCCCC1,-15,3%,4%,-9%,?,5%
CC(C)(C)NC(=S)N1CCC2CC1c1cc(-c3ccc4c(c3)OCO4)ccc12 (stereo not given),-2,?,nt,13%,?,5%
CSc1ccc(Cl)c(C(=O)N2CCOc3ccccc32)c1,49,16µM*,9.2µM*,-17%,18µM*,-11%
COC(=O)c1ccccc1NC(=O)C12CC3CC(C1)CC(n1cnc(Cl)n1)(C3)C2,?,16µM*,?,?,21µM*,-1%
CC(=O)Nc1cc[n+](CC(=O)c2cccc([N+](=O)[O-])c2)cc1,7,10%,5%,-13%,0%,-1%
C/C(=N\Nc1cc(-c2ccccc2)nc(-c2ccc(Br)cc2)n1)c1cccc(N)c1,-6,?,nt,11µM*,26µM*,18µM*
Cc1ccc(CNC(=O)C2CCCN(Cc3cnn(-c4ccccc4)c3-n3cccc3)C2)cc1 (stereo not given),?,21µM*,?,1%,21µM*,3%
Cc1noc(C)c1C(=O)N1CCC2(CCCN(c3ccncc3)C2)CC1,nt,-4%,nt,nt,25%,nt
SMILES,IL-1B inflam inh,TDP1 cell noCPT,ELG1 repair inh,HT1080-NT tox,DT40 TDP1 CPT,HT1080 IDH1KD tx
CCN1C(=O)[C@H]2[C@H]3CN=C(SC)N3[C@@](Cc3ccccc3)(C(=O)OC)[C@H]2C1=O,4,10%,?,6%,-5%,8%
O=C(NCCS(=O)(=O)N1CCN(c2cccc(Cl)c2)CC1)C1CCCC1,-4,?,?,-3%,?,0%
CCCC(=O)NC(c1ccc(Cl)cc1)c1ccc2cccnc2c1O (stereo not given),108,4.1µM*,?,?,4.1µM*,?
CC1=NN(C(N)=S)C(=O)C1N=Nc1ccccc1 (stereo not given),10,?,?,8%,?,3%
COc1ccc(/C(C)=N/Nc2ccc(C(=O)O)cc2)c(OC)c1,28,-19%,?,-1%,-27%,-10%
O=C(CCc1nnc2n(Cc3ccc(F)cc3)c(=O)c3ccccc3n12)N1CCN(c2ccccn2)CC1,?,21µM*,15µM*,14%,?,14%
COC(=O)CN1C(=O)[C@H]2[C@@H](/C=C/c3ccccc3)N3C(=O)CN(Cc4ccc(-c5ccccc5)cc4)C(=O)[C@@]3(C)[C@H]2C1=O,-9,?,-11%,?,26µM*,-15%
COc1cc2c(NC3CCN(C)CC3)nc(N3CCCN(C)CC3)nc2cc1OCc1ccccc1,nt,2.8µM*,nt,10µM*,2.8µM*,6.3µM*
CC(C)(C)c1ccc(C(=O)Nc2ccc(C(=O)N3CCOCC3)cc2)cc1,-85*,21µM*,-15%,-4%,23µM*,-7%
Clc1ccccc1CSC1=NCCN1,-1,-6%,13%,-2%,-18%,0%
O=C(NCC(c1ccco1)N1CCN(c2ccc(F)cc2)CC1)c1cccs1 (stereo not given),-1,?,-16%,-3%,?,1%
Cc1cc(C(=O)COC(=O)c2ccc(O)cc2O)c(C)n1-c1ccccc1,-81*,21µM*,?,-11%,21µM*,-6%
CCCOc1ccc(CN(C(=O)c2nc(SC(C)C)ncc2Cl)C2CCS(=O)(=O)C2)cc1 (stereo not given),nt,15µM*,nt,nt,?,nt
Cc1ccc(-n2nc3c(=O)n(C(C)C(=O)NCc4ccc(OC(C)C)cc4)nc(C)c3c2C)cc1 (stereo not given),nt,13µM*,nt,nt,16µM*,nt
COc1ccc(C(C)(O)c2nc(-c3cccc(F)c3)cs2)cc1 (stereo not given),60,?,nt,?,?,?
CCc1ccc(-c2nc(CS(=O)CC(=O)NCCCN3CCC(C)CC3)c(C)o2)cc1 (stereo not given),-8,?,?,?,?,?
CC(=O)N1CCCC(C(=O)c2ccc3c4c(cccc24)CC3)C1 (stereo not given),5,23µM*,-8%,4%,-28%,4%
N#Cc1c(NC(=O)CN2CCOCC2)oc(-c2ccccc2)c1-c1ccccc1,23,3%,-10%,-3%,5%,-5%
